PubChem BioAssay AID1209 (Sanford-Burnham Center for Chemical Genomics, 2008)
Hit rate of the full screen: of about 190,000 compounds, about 810 (0.43%) were called active. No stated cut-off is given here; in the data, active means inhibition above about 50%; inactive means the rest. For the sample, actives were picked, then their nearest neighbours and some compounds at random.

These molecules were tested against Mannose-6-phosphate isomerase (Homo sapiens) (UniProt P34949) (assay: inhibitors of human PMI, primary screen, biochemical, fluorescence intensity, coupled assay (AID 1209;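 further: plate controls were DMSO vehicle for no effect and wells lacking substrate for full effect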)). Conditions: purified PMI enzyme, at 20 µM, hits give high values.
Chain of Mannose-6-phosphate isomerase (Homo sapiens) (P34949 whole entry, looked up): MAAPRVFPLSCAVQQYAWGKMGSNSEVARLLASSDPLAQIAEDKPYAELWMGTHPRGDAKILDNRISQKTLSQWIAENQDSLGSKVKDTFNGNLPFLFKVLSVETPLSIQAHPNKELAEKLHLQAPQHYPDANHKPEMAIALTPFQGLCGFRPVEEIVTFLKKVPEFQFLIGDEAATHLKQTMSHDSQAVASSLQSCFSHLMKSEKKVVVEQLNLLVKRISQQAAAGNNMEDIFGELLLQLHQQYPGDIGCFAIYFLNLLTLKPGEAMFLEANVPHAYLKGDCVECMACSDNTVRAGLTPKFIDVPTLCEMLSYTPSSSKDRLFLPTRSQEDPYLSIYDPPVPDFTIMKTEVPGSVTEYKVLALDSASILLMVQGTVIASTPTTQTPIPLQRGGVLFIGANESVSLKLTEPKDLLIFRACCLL

inhibition, inactive:
Cc1ccc(S(=O)(=O)N/N=C/c2ccc(OS(=O)(=O)c3ccc(C)c([N+](=O)[O-])c3)cc2)cc1 1.6%
Cn1c(SCC(=O)N2CCN(c3ccccc3)CC2)nnc1-c1ccco1 4.2%
Cc1ccc(CN(c2ccc(C(=O)NCc3cccnc3)cc2)S(C)(=O)=O)cc1 -2.9%
COc1ccc(N/C=C2\CCOC2=O)cc1 -13%
Cn1c(SCC(=O)N2CCOCC2)nnc1-c1cccc(NC(=O)c2ccccc2F)c1 2.1%
Cc1oc2c(C)c(O)ccc2c(=O)c1-c1cnn(-c2ccccc2)c1 -14.8%
O=C(NCc1ccccc1)c1sc(=S)n2c1[nH]c(=O)c1ccccc12 4.9%
COc1ccc(OC)c(C2CC(=O)N3CN(c4cccc(Cl)c4C)CSC3=C2C#N)c1 (configuration not stated) 46.9%
CN(C)CCC(=O)c1cccc(Br)c1 24%
Cc1ccc(S(=O)(=O)Nc2cnc3ccccc3c2)cc1 3.8%
O=C(NC(Nc1ncccn1)C(=O)c1ccccc1)c1ccccc1 (configuration not stated) -2%
COc1cccc(NC(=O)c2cccnc2)c1 8.6%
CN=c1scc(-c2ccccc2F)n1/N=C(\C)c1cccnc1 -9.3%
Cc1ccccc1NC(=O)C(NS(=O)(=O)c1ccc2c(c1)c(=O)n(C)c(=O)n2C)c1ccccc1 (configuration not stated) -1.4%
CC1CCC(NC(=O)Cn2ncc3ccccc32)CC1 (configuration not stated) 8.4%
CCOc1cc(CNC)ccc1OCC(=O)NC(C)(C)C -7.3%
CCOc1ccccc1N1C(=O)CC(Sc2n[nH]c(-c3ccccc3)n2)C1=O (configuration not stated) 36%
Nn1c(SCC(=O)Nc2ccc3c(c2)OCO3)nnc1C1CC1 5.7%
CCn1cc(C(=O)OCC(=O)c2cc(C)n(-c3cccc(C(F)(F)F)c3)c2C)c(=O)c2ccc(C)nc21 -6.6%
CCOC(=O)c1ccccc1NC(=O)COC(=O)c1ccc(C)c(S(=O)(=O)N2CCOCC2)c1 6.5%
O=C(CSc1nnnn1-c1ccccc1)N1CCc2ccccc2C1 4%
Cc1cc(C)nc(SCC(=O)c2ccc([N+](=O)[O-])cc2)n1 -11.2%
CCn1c(SCc2nc3ccccc3[nH]2)nnc1-c1ccc(OC)cc1 6.6%
COc1ccc(N(CC(=O)Nc2ccc3c(c2)OCO3)S(C)(=O)=O)c(OC)c1 -4.4%
Cc1ccc(NCC(=O)c2ccc([N+](=O)[O-])cc2)cc1 -45.3%
Cc1cccc(NC(=O)c2ccc(NCC3CCCO3)c([N+](=O)[O-])c2)c1 (configuration not stated) 2%
COc1ccc(S(=O)(=O)N2Cc3ccccc3CC2C(=O)O)cc1OC (configuration not stated) -6.9%
CNCc1ccccc1Sc1cc(O)ccc1O 19.1%
CCOC(=O)c1nn(-c2ccc(C)cc2)c(=O)c2c(N)scc12 39.4%
Oc1ccccc1C1=Nc2ncnn2C(c2ccccc2)C1 (configuration not stated) -40.5%
NS(=O)(=O)c1ccc(CCNC(=O)CSc2ccc3ccccc3c2)cc1 -13.1%
O=[N+]([O-])c1cc(/C=N/NC(=S)Nc2ccccc2Cl)ccc1Cl -6.9%
Cc1ccc(CN2CCN(/N=C/c3cccnc3)CC2)cc1 17.9%
NC1=NC(=Nc2ccc(Cl)cc2)c2ccccc21 -3.6%
COc1ccc(N=Nc2cnc(C)nc2-c2ccccc2)cc1 3.6%
O=C(Cc1csc(N2CCOCC2)n1)N/N=C/c1cccc(O)c1 3.3%
O=c1[nH]c2ccccc2c2ccccc12 3.2%
Cc1nn(-c2ccccc2)c(Cl)c1C(=O)Nc1ccc(N2CCOCC2)cc1 -17.1%
O=C(O)Cc1c(C(=O)O)nnn1-c1cccc(C(F)(F)F)c1 -2.9%
C=CCOc1cccc(CNc2ccc3[nH]c(=O)[nH]c3c2)c1 17.8%
OCC[n+]1ccc(/C=C/c2c[nH]c3ccccc23)cc1 2.7%
CC(=O)NC(CCS(C)(=O)=O)C(=O)Nc1ccccc1 (configuration not stated) 7.8%
CNc1nc2[nH]c(=O)c3c(c2s1)OC(N)=C(C#N)C3c1cccc(F)c1 (configuration not stated) 39.7%
COc1cccc(NC(=O)c2cc(-c3cccnc3)nc3c(Cl)cccc23)c1 1.6%
O=C1/C(=C\c2ccco2)SC(=S)N1c1ccccc1 22.8%
CC(C)C(C(=O)OCC(=O)c1cccc([N+](=O)[O-])c1)N1C(=O)[C@@H]2[C@H]3CC[C@H](C3)[C@@H]2C1=O (some centres not stated) 21.3%
COc1ccc(C(c2sc3nc(C)nn3c2O)N2CCCCC2)cc1 (configuration not stated) -1.5%
COc1ccc(Br)cc1C1CC(=O)N2CN(C)CSC2=C1C#N (configuration not stated) 27.6%
O=C1CCNc2ccc(-c3ccccc3)cc21 3.1%
O=[N+]([O-])c1ccc(N2CCN(S(=O)(=O)c3ccc4ccccc4c3)CC2)cc1NCC1CCCO1 (configuration not stated) 5.7%
CC(=O)Nc1cccc(Oc2ncnc3scc(-c4ccc(C(C)C)cc4)c23)c1 12.9%
COc1ccc(O)c(/C=N/n2c(-c3ccco3)csc2=Nc2cccnc2)c1 11.8%
Brc1ccc(-c2nnc3sc(CN4CCC5(CC4)OCCO5)cn23)cc1 7.3%
Cc1ccc(NC(=O)CSc2n[nH]c(-c3ccco3)n2)c(C)c1 -4%
CC1CCN(C(=O)CSc2nnc(CSc3ncccn3)n2C)CC1 -8.9%
Cc1ccc(-n2c(=O)[nH]c3ncccc3c2=O)cc1 12.9%
COc1ccc(C(=S)N2CCN(c3cccc(Cl)c3)CC2)c(OC)c1 20.6%
CCOC(=O)c1sc(NC(=O)CSc2nnnn2-c2ccc(C)cc2)c(C(=O)OCC)c1C 12.2%
COC(=O)C(C)(C)ONC(=O)Nc1ccc(Br)cc1 17.3%
O=C(NC1CCCCC1)C(c1ccc(O)c(O)c1)N(C(=O)Cn1nnc2ccccc21)c1cccc(O)c1 (configuration not stated) 47.5%
CCN=c1scc(-c2cccs2)n1/N=C/c1cc(OC)ccc1O -5%
CCOc1ccc(/C=C2\SC(=S)NC2=O)cc1OC -12%
CC(C)CC(c1nnnn1CCc1ccccc1)N1CCN(C(=O)c2ccco2)CC1 (configuration not stated) 7.4%
Cc1cc(N2CCOCC2)nc2ccc(NC(=S)N3CCN(c4ccccc4)CC3)cc12 22.5%
O=C(OCc1cnc(Cl)s1)c1cccc(Cl)c1 10.3%
O=C(NC(=S)Nc1cc(S(=O)(=O)N2CCOCC2)ccc1N1CCOCC1)C1CCCC1 -1.5%
O=[N+]([O-])c1ccc(N/N=C/c2cccc(O)c2O)c(S(=O)(=O)N2CCOCC2)c1 16.7%
CCCN(C(=O)c1cn(CC)c2nc(C)ccc2c1=O)c1c(N)n(Cc2ccccc2)c(=O)[nH]c1=O 11.3%
CN(C)S(=O)(=O)c1cccc(N2C(=O)CC3(CCCCC3)CC2=O)c1 2%
O=C(/C=C/c1ccc(N2CCCCC2)c([N+](=O)[O-])c1)c1ccc(S(=O)(=O)N2CCCC2)cc1 0%
Cc1ccccc1N(CC(=O)Nc1ccccc1C(=O)NCc1ccco1)S(=O)(=O)c1ccccc1 -11.7%
O=C(C1CCN(Cc2ccccc2)CC1)N1CCCC1 -5.2%
O=C1c2ccccc2C(=O)N1CCSc1ncn[nH]1 -7.4%
Clc1ccc2[nH]c3c(c2c1)CCc1cn[nH]c1-3 12.6%
CCOC(=O)N1CCC(N2Cc3cccc(C(=O)Nc4cccc(F)c4)c3C2=O)CC1 -24.4%
Cc1ccc(NCCC(=O)c2cccc([N+](=O)[O-])c2)cc1 43.5%
O=C(Nc1ccc(Br)cc1)c1ccccc1CC[N+](=O)[O-] 17.3%
CCO/N=C(\C)c1c(O)c(CC)c(-c2ccccc2)n(-c2ccccc2)c1=O 9.9%
COc1cccc(C(=O)COc2ccc3ccc(=O)oc3c2)c1 -1.6%
COc1ccc(OC)c(S(=O)(=O)Nc2cccc(C(C)=O)c2)c1 4.2%
CCOc1ccccc1NC(=O)NCc1cccnc1 0.3%
Oc1c(C(c2ccccc2Cl)N2CCCC2)ccc2cccnc12 (configuration not stated) 32.1%
CCOC(=O)c1sc(NC(=O)CSc2n[nH]c(-c3ccc(Cl)cc3Cl)n2)c(C#N)c1C 25.2%
Cc1noc(NS(=O)(=O)c2ccc(NC(=O)C34CC5CC(C3)CC(n3cnc(Br)n3)(C5)C4)cc2)c1C 0.3%
O=S(=O)(Nc1cc(Sc2cccc3cccnc23)c(O)c2ccccc12)c1ccccc1 9.2%
Cc1ccc(N=C2CSC(=O)N2)cc1 8.6%
Cc1ccc(C(=O)CSc2nc3cc(S(=O)(=O)N4CCOCC4)ccc3o2)cc1 25.2%
COc1ccc(/C(O)=C2\C(=O)C(=O)N(CCN(C)C)C2c2cc(OC)c(OC)c(OC)c2)c(C)c1 (configuration not stated) -21.3%
COc1ccccc1N1C(=N)S/C(=C\c2ccc(-c3ccccc3C(=O)O)o2)C1=O -36.9%

inhibition, active:
CC(=O)c1ccc2c3c(cccc13)C(=O)N(c1c(C)nn(C)c1C)C2=O 74.2%
Clc1nssc1=Nc1ccc(Br)cc1 81.6%
Nc1cccc2cnccc12 68.5%
CCOc1cc2c(C#N)c(N3CCNCC3)nc(N)c2c(N)n1 65.4%
C[N+]1(CC(O)COCC2COc3ccccc3O2)CCOCC1 (configuration not stated) 66.2%
COc1ccc(C2NC(=O)NC3=C2CCc2ccccc23)cc1 (configuration not stated) 70.7%
N#Cc1c(N2CCCC(O)C2)nc(N)c2c(N)nc3c(c12)CC(=O)N3C12CC3CC(CC(C3)C1)C2 (configuration not stated) 64.7%
CCc1c(C)sc(NC(=O)Cn2nc(C)c([N+](=O)[O-])c2C)c1C(N)=O 53.3%
COc1ccc(NC(=S)Nc2ccc3nccnc3c2)cc1 83.8%
O=c1cc2[nH]c3ccccc3c(=O)n2nc1-c1ccccc1 63.9%
O=S(=O)(NCCN1CCOCC1)c1cccs1 68.9%
O=C(COc1ccccc1C(=O)N/N=C\c1ccc(O)c(O)c1)N/N=C/c1ccc(O)c(O)c1 60.6%
Oc1ccc(C=Nc2ccc3ncccc3c2)c(O)c1 68.4%
O=c1c2ccccc2sn1-c1nccs1 107%
O=C(c1ccccc1)c1c(O)nc(-c2ccccc2)n(-c2ccccc2)c1=O 108%
CN(C)c1ccc(C(=S)NCc2ccco2)cc1 50.7%
CC(=O)c1c(C(=O)O)[nH]c(C(=O)O)c1C 108%
Cc1c(Nc2cc(N3CCCCCC3)c3nonc3c2[N+](=O)[O-])c(=O)n(-c2ccccc2)n1C 55%
